According to PubChem BioAssay (NCI):
Compounds without any hit were thinned out: in the full panel of roughly 83,000, 20% have a hit.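 96-well plates, one dose, 48 hours. Percent growth reported; active if below 10.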 Values without a mark were called inactive. Calls of active or inactive are those of the source.

What was measured:
Test in all cases: NCI-60 one-dose screen, 48 h (100 = growth as untreated, 0 = no growth, -100 = all killed)
DU-145 prostate = settings: 10 µM
K-562 leukemia = settings: 10 µM
MALME-3M melanoma = settings: 10 µM
MDA-MB-231 breast = settings: 10 µM
RXF 393 renal = settings: 10 µM
SF-268 CNS = settings: 10 µM
SF-295 CNS = settings: 10 µM
SF-539 CNS = settings: 10 µM
M14 melanoma = settings: 10 µM
HCT-15 colon = settings: 10 µM
HT29 colon = settings: 10 µM
SNB-75 CNS = settings: 10 µM
SNB-19 CNS = settings: 10 µM
PC-3 prostate = settings: 10 µM
UACC-62 melanoma = settings: 10 µM unless noted
LOX IMVI melanoma = settings: 10 µM
SK-MEL-28 melanoma = settings: 10 µM
UACC-257 melanoma = settings: 10 µM
U251 CNS = settings: 10 µM
SK-MEL-5 melanoma = settings: 10 µM

Row | SMILES | growth (DU-145 prostate) [%] | growth (K-562 leukemia) | growth (MALME-3M melanoma) | growth (MDA-MB-231 breast) | growth (RXF 393 renal) | growth (SF-268 CNS) [%] | growth (SF-295 CNS) | growth (SF-539 CNS) | growth (M14 melanoma) | growth (HCT-15 colon) | growth (HT29 colon) | growth (SNB-75 CNS) [%] | growth (SNB-19 CNS) [%] | growth (PC-3 prostate) | growth (UACC-62 melanoma) | growth (LOX IMVI melanoma) | growth (SK-MEL-28 melanoma) [%] | growth (UACC-257 melanoma) [%] | growth (U251 CNS) | growth (SK-MEL-5 melanoma)
1 | CC(C(=O)O)(C1CCCCC1)C1(O)CCCCC1 (centres undefined) | 108 | 102% | 98.9% | 109% | 99.1% | 99.2 | 82.9% | 103% | 104% | 104% | 101% | 85.2 | 111 | 94.9% | 113% | 95.3% | 107 |  |  | 
2 | CC(=O)OCC1OC(OC2=C(CC=C(C)C)C(=O)c3ccccc3C2=O)C(OC(C)=O)C(OC(C)=O)C1OC(C)=O (centres undefined) | 57.1 | -47.4% (active) | -36.2% (active) | 6.41% (active) | 61.1% | 22.7 | 63.4% |  | 46.8% | 12.2% |  |  | 61.2 | -6.07% (active) | -23.8% (active) | 6.88% (active) | 30.3 | 20.6 | 8.23% (active) | 4.66% (active)
3 | C=CCCCCCCCCCOC(C)=O | 102 | 93.6% | 93.1% | 97% | 103% | 96.9 | 105% | 105% | 104% |  | 103% | 101 |  | 95.2% | 95.7% | 99.2% | 112 |  |  | 101%
4 | NC(CSC(c1ccccc1)(c1ccccc1)c1ccccc1)C(=O)O (centres undefined) | 29.9 | 14.5% | 51.1% | 4.8% (active) | 3.38% (active) | 43.3 |  | 10.3% | 13.6% | 34.3% | 14% | 64.9 | 49.8 | 19.7% | 48% | 38.2% | 57.9 | 52.3 | 14.1% | 26.3%
5 | Nc1ccccc1SC(CC(=O)c1ccccc1)c1c(Cl)cccc1Cl (centres undefined) | 23.9 | 12.4% | 77.1% | 86.6% | 86.8% | 56 | 94.2% | 101% | 93% | 44.5% | 42.5% | 70.6 |  |  | 73.9% | 22.7% | 90.8 |  | 27% | 81.4%
6 | S=C1NCc2cncnc2N1 | 112 | 93% | 112% | 132% | 105% | 107 | 94.2% | 92.7% | 103% |  | 104% | 86.6 | 109 | 96.1% | 108% |  | 107 |  |  | 103%
7 | O=C(Nc1ccccc1)OCCc1ccccc1 | 108 | 114% | 107% | 119% | 93.3% | 111 | 80.9% | 99% | 110% | 96.9% | 95% | 80.3 | 101 | 91% | 104% | 107% | 100 |  |  | 99.3%
8 | COc1cccc(COC(=O)Nc2ccccc2)c1OC | 104 | 102% | 105% | 104% | 95.8% | 114 | 88.5% | 107% | 105% | 85.4% | 105% | 84.1 | 101 | 83.9% | 94.4% | 103% | 102 |  |  | 98.2%
9 | O=[N+]([O-])c1ccc(CO)cc1 | 115 | 93.7% | 99.3% | 95.2% | 97.9% | 107 | 94.4% | 97.9% | 103% |  | 108% | 108 | 105 | 97.2% | 99.1% | 99.2% | 112 |  | 105% | 101%
10 | COc1ccc(/C(C#N)=C2C=C/C(=N/O)c3ccccc3\2)cc1 | 10.1 | 13.2% | 51.4% | 10.2% | 53.9% | 18.6 | -38.6% (active) | -14.7% (active) | 7.1% (active) | 7.28% (active) | -13.3% (active) | 23.4 | 61.7 | 12.8% | 6.75% (active) | 9.34% (active) | 46.5 |  |  | -28.9% (active)
